# Bioassay records from PubChem.
# FECH inh: inhibitors of human ferrochelatase, primary screen, biochemical, purified FECH, Ni-mesoporphyrin absorbance; AID 1671448, 2021; Ni-mesoporphyrin absorbance 550 nm; calls only at 10 µM (by protocol); Ferrochelatase, mitochondrial (Homo sapiens), P22830; actives 3.3% (n = 20,000);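 active = enzyme reaction rate more than 3 SD below the solvent-only control wells on the same plate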;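 also: lower slope than DMSO wells means FECH inhibition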
# Target sequence (P22830 whole entry, looked up): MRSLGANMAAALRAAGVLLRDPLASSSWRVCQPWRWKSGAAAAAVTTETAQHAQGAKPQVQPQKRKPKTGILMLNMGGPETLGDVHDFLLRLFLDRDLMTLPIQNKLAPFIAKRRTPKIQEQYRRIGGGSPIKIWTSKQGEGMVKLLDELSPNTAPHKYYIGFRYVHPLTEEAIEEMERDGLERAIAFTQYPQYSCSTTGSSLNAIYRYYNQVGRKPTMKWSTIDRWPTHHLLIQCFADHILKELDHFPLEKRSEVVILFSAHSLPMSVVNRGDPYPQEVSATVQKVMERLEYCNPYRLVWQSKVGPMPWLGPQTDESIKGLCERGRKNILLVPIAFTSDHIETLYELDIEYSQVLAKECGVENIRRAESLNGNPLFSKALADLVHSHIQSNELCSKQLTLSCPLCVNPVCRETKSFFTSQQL
# Starred values were filed as active, the others as inactive; i = inactive; + = active, no number. Only a selection was taken, and hits are over-represented in it overall.
SMILES,FECH inh
COc1ccccc1OCC(=O)Nc1cc(C)nn1-c1ncnc2c1cnn2-c1ccccc1,i
CNC(=O)c1[nH]cnc1C(=O)NC1CCCCC1,+
CC(C)(C)c1ncc2c(n1)CN(C(=O)C1CCS(=O)(=O)CC1)C2,i
CCOc1ccc(NC(=O)CN2CCCN(Cc3ccc(F)cc3)S2(=O)=O)cc1,+
COc1c(F)cc(CN2CCN(c3nc(C)ncc3C)CC2)cc1Cl,i
COCc1nc2cccnc2n1C1CCN(S(=O)(=O)c2cc(C)ccc2NC(C)=O)CC1,i
CC(C)n1cnnc1CN(C)C(=O)c1ccc(CSc2ncccn2)o1,i
Cc1ccc(C2=CC(c3ccc(Cl)cc3)n3nc(NC(=O)c4cccc(C)c4)nc3N2)cc1 (stereo not given),i
Cc1cccc(CN2CCCN(CC(=O)Nc3ccc(F)c(Cl)c3)S2(=O)=O)c1,+
CCCc1cc(=O)[nH]c(SCc2nc(-c3ccccc3OC)oc2C)n1,i
CCOC(=O)CCc1c(C)nc2nc(CNc3cccc(C)c3)[nH]n2c1=O,+
COc1cccc(C(=O)N(Cc2nc3nc(C)cc(C)n3n2)c2ccccc2OC)c1,i
Cn1c(=O)n(Cc2ccncc2)c(=O)c2cnc(-c3cccs3)nc21,i
CCc1oc2c(Cl)cc(-n3cnnc3)cc2c1C,i
Cc1ccc(C(=O)N(Cc2nc3nc(C)cc(C)n3n2)c2cccc(Cl)c2)cc1,i
CC(C)Cn1c(CNS(=O)(=O)c2cccc(Cl)c2)nc2cccnc21,i
Cc1ccc(N2C(=O)CCS2(=O)=O)cc1S(=O)(=O)Nc1ccccc1Br,i
CC1(C)CC(NC(=O)c2nc[nH]c2C(=O)NCc2ccccn2)CC(C)(C)N1,i
CCCn1ncc(NC(=O)c2ccc(CN3CCNCC3(C)C)cc2)n1,i
CC(C)CCn1c(=O)n(Cc2ccccn2)c2cc(C(=O)O)ccc21,i
COc1ccc(S(=O)(=O)N2CCC(n3c(C(F)(F)F)nc4cccnc43)CC2)cc1OC,+
COc1ccc(CCNc2ncnc3oc4c(c23)CCCC4)c(OC)c1,i
Cc1ccc(-n2ncc3c(-n4nc(C)cc4NC(=O)COc4ccc(F)cc4)ncnc32)c(C)c1,i
O=C(Nc1nc2n(n1)C(c1ccc(F)cc1)C=C(c1ccccc1)N2)c1ccc(Cl)cc1 (stereo not given),i
Cc1cc(NC(=O)c2ccc(C)c(C)c2)n(-c2ncnc3c2cnn3-c2ccc(F)cc2)n1,i
SMILES,FECH inh
CCn1c(CNS(=O)(=O)c2cccc(Cl)c2)nc2cccnc21,i
CCc1ccc(CNC(=O)C2CCCN(S(=O)(=O)N3CCOCC3)C2)cc1 (stereo not given),i
CC(C)c1cc(C(=O)N2CCn3nc(C(=O)Nc4ccccc4)cc3C2)no1,i
CCOc1ccc(Br)cc1S(=O)(=O)N1CCN(c2nc(C)cc(N3CCCCC3)n2)CC1,i
CC(C)N1CCc2c(sc(NC(=O)CN3C(=O)CCC3=O)c2-c2nc3ccccc3s2)C1,i
Cc1cccc(C(C(=O)NCc2cnc(C)cn2)N(C)C)c1 (stereo not given),i
O=C(c1cccnn1)N1CCc2[nH]nc(-c3ccc(-c4ccccc4)cc3)c2C1,i
CCCC(=O)Nc1nc2n(n1)C(c1c(F)cccc1Cl)C=C(c1ccc(C)cc1)N2 (stereo not given),i
Cc1ccc(CN2CCCN(CC(=O)Nc3ccc(C)cc3)S2(=O)=O)cc1,+
CN(C(=O)c1cc(-c2ccncc2)n[nH]1)C1Cc2ccccc2C1,i
COc1ccc(N2C(=O)CCS2(=O)=O)cc1S(=O)(=O)Nc1cccc(C)c1,i
COc1ccc(CC(=O)Nc2ccccc2Sc2c(C)c(C)nc3nc(-c4ccccc4)nn23)cc1,i
COc1ccc(C2C=C(c3ccccc3)Nc3nc(NS(=O)(=O)c4ccc(C)cc4)nn32)cc1 (stereo not given),i
CN(C(=O)c1cc(Cn2ccc3ccccc32)[nH]n1)C1Cc2ccccc2C1,i
Cc1cc(Nc2ccc(OC(=O)c3ccncc3)cc2)n2nc(-c3cccnc3)nc2n1,i
COc1ccc(CCNC(=O)CN2CCN(Cc3ccc(F)cc3Cl)S2(=O)=O)cc1OC,+
CCOCCCNC(=O)CN1c2ccc(CC)cc2-c2ccccc2S1(=O)=O,+
CC(C)n1c(CNS(=O)(=O)c2ccc(Cl)cc2)nc2cccnc21,i
CCc1c(C)nc2ncnn2c1Sc1ccccc1NC(=O)C1CC1,+
Cc1ccc(CN2CCCN(CC(=O)Nc3ccc(C)c(F)c3)S2(=O)=O)cc1,i
CC(C)(C)CNC(=O)c1[nH]cnc1C(=O)NC1CCCC1,i
Cc1cccc(C(=O)Nc2ccc(Nc3nc(C)cc(N4CCCC4)n3)cc2)c1,i
CC(C)c1ccc(S(=O)(=O)NCCn2c(-c3ccccc3)nc3cccnc32)cc1,i
Cc1ccc(CN2CCN(CC(=O)Nc3cc(C)cc(C)c3)S2(=O)=O)cc1,i
CCOC(=O)Cc1ccc(NC(=O)Nc2c(C)nc3nc[nH]n3c2=O)cc1,i
SMILES,FECH inh
COc1ccccc1NC(=O)Nc1nc(CC(=O)NC(C)c2ccccc2)cs1 (stereo not given),i
COc1cccc(NC(=O)CN2CCCN(Cc3ccc(Cl)cc3)S2(=O)=O)c1,i
O=c1cc(CNc2ccc(Cl)cc2)nc2nc(NCc3ccccc3)[nH]n12,+
COc1ccc(NC(=O)CN2CCCN(Cc3ccc(Cl)cc3)S2(=O)=O)cc1Cl,+
Cc1ccc(C(=O)Nc2ccccc2Sc2cc(C)nc3nc(-c4ccccc4)nn23)cc1,i
CC(C)c1noc(C2CCCN2Cc2cn[nH]c2-c2ccc(F)cc2)n1 (stereo not given),i
Cc1cc(C)cc(CN2CCN(Cc3cnn(C)c3)CC2=O)c1,i
CN(Cc1cn[nH]c1-c1ccc(F)cc1)C(=O)CCn1cncn1,i
CCCc1cc(=O)n2[nH]c(CNc3ccccc3F)nc2n1,+
CCOC(=O)c1cc2ccsc2n1CC(=O)Nc1ccccc1C(=O)OC,i
COC(=O)CNS(=O)(=O)c1cc(N2C(=O)CCS2(=O)=O)ccc1OC,i
Cc1cc(Nc2ccccc2)nc(Nc2ccc(NC(=O)CCCc3ccccc3)cc2)n1,i
Cc1ccc(S(=O)(=O)CCNC(=O)CN2CCCN(C)CC2)cc1,i
CC(C)Cc1ccc(S(=O)(=O)NCc2nc3cccnc3n2C)cc1,i
NS(=O)(=O)c1ccccc1NC(=O)NCc1ccc(F)cc1,+
CCc1nc2nc(C)[nH]n2c(=O)c1NC(=O)Nc1cccc(Cl)c1,i
CCc1ccc(S(=O)(=O)NCc2nc3cccnc3n2Cc2ccc(F)cc2)cc1,i
CCc1cc(Sc2ccc(NC(=O)Nc3ccc(C)c(C)c3)cc2)n2nc(C)nc2n1,i
CC1(C(=O)NC2CCCCC2)Cc2ccccc2C(=O)N1C1CCCC1 (stereo not given),i
O=C(CN1CCN(Cc2ccc(F)cc2)S1(=O)=O)Nc1cccc(F)c1,i
CCc1cc(C(=O)NCc2cc(C)cc3c(C)c(CC)[nH]c23)n(C)n1,+
CNC(=O)[C@@H]1C[C@H](N)CN1Cc1ccc2nonc2c1,i
CCc1ccc2c(c1)-c1ccccc1S(=O)(=O)N2CC(=O)Nc1ccc(NC(C)=O)cc1,i
